HSF1 inhib: HSF1 inhibitors in luciferase reporter cells, primary screen, cell-based, NIH3T3, luminescence; NIH3T3-HGL HSE-luciferase, MG132-induced, luminescence 8 h; hits give low values; activity change, negative = inhibition, % at 7.5 µM (by protocol); hit rate 0.77% among 300,000;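 active = more than half of replicate wells show activity change below -50%, luminescence cut by over half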;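 also: luciferase reports HSF-1 transcriptional activity via heat shock element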
S1P4 ag: S1P4 receptor agonists, primary screen, cell-based. Sphingosine 1-phosphate receptor 4 (Homo sapiens), O95977. S1P4-expressing cell line, agonist reporter assay. activation, % at 4.98 µM. hit rate 0.35% among 220,000. AID 1509, 2009; in the data active = activation above about 11%
S1P3 antag: S1P3 receptor antagonists, primary screen, cell-based; hit rate 0.27% among 170,000; CHO S1P3 NFAT-BLA reporter, FRET fluorescence, antagonist mode; inhibition, % at 4.98 µM; Sphingosine 1-phosphate receptor 3 (Homo sapiens), Q99500;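 active = inhibition above the plate cutoff, the mean inhibition of test wells on that plate plus 3 SD, cut at about 28% in these data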;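 also: cells challenged with S1P at its EC80 of 0.8 µM; blue over green emission ratio from cleaved BLA substrate after 4 h stimulation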
Target sequence (Q99500 whole entry, looked up): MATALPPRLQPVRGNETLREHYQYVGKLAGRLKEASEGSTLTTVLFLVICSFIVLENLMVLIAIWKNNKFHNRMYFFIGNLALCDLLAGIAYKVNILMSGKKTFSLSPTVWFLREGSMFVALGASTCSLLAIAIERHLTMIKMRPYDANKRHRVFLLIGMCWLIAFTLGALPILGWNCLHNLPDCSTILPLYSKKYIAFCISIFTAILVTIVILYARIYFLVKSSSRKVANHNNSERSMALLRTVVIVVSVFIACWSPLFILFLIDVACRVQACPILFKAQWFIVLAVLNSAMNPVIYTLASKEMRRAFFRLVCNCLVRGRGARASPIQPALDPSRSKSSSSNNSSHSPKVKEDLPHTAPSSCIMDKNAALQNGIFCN
S1P4 antagonist: S1P4 receptor antagonists, primary screen, cell-based | Sphingosine 1-phosphate receptor 4 (Homo sapiens), O95977 | S1P4-expressing cells, antagonist mode, reporter read-out | inhibition, % at 4.98 µM | hit rate 0.26% among 220,000; in the data active = inhibition above about 29%
Hsp70 act: Hsp70 transcriptional activators, primary screen, cell-based, HeLa, Hsp70 promoter luciferase, luminescence, 10 µM; HeLa Hsp70 promoter luciferase reporter; scaled: vehicle 0, proteasome-inhibitor control 100%; activation, % at 10 µM; hit rate 0.04% among 200,000; AID 1203, 2008;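 active = activation above the mean across all tested compounds plus 3 SD, cutoff set per campaign, cut at about 5.5% in these data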
HSF-1 act: HSF-1 activators, primary screen, NIH3T3-HGL cells, MG132 stress, luminescence, single point; activation, % at 9 µM; NIH3T3-HGL HSF-1 luciferase reporter, 8 h; 100% = twice DMSO control signal; hit rate 1.7% among 300,000; AID 504408, 2011;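 active = mean replicate activation of at least 50% with a set share of replicates each reaching 50%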
Numbers stand for hits. Rows were chosen to be rich in hits. Some 2.9% of all compounds tested hit in one or more screens of this group.

`Cc1ccc(O)c(NC(=O)CSc2n[nH]c(-c3ccccc3)n2)c1` gave HSF1 inhib inactive and HSF-1 act 109.
Screening O=C(CCc1ccccc1)c1ccc2c(c1)OCCCO2 returned HSF1 inhib inactive, S1P4 ag inactive, S1P4 antagonist inactive, Hsp70 act inactive and HSF-1 act inconclusive.
For CCN(CC)S(=O)(=O)c1ccc(C(=O)Nc2cc(C)on2)cc1 the results were HSF1 inhib inactive and HSF-1 act inactive.
CCCOc1ccc(-c2nc(SCc3ccccc3)[nH]c(=O)c2C#N)cc1OC was read as HSF1 inhib inactive and HSF-1 act inactive.
`CCOc1ccccc1OCCOCCOc1c(Cl)cccc1Cl` gave HSF1 inhib -53, S1P4 ag inactive, S1P3 antag inactive, S1P4 antagonist inactive, Hsp70 act inactive and HSF-1 act inactive.
`N#Cc1ccccc1NC(=O)CN(Cc1ccccc1)Cc1ccccc1` gave HSF1 inhib inactive and HSF-1 act inactive.
Brc1ccc(OCc2cn3ccccc3n2)cc1 was read as HSF1 inhib inactive, S1P4 ag inactive, S1P3 antag inactive, S1P4 antagonist inactive, Hsp70 act inactive and HSF-1 act 83.
Screening O=C(O)CC(Cc1ccc(Br)cc1)C(=O)O (stereo unspecified) returned HSF1 inhib -76, S1P4 ag inactive, S1P3 antag inactive, S1P4 antagonist inactive, Hsp70 act inactive and HSF-1 act inactive.
`CCOC(=O)c1snc(C(=O)NC2CCCCC2)c1N` gave HSF1 inhib inactive, S1P4 ag inactive, S1P3 antag inactive, S1P4 antagonist inactive, Hsp70 act inactive and HSF-1 act 61.
Screening CC1Cn2c(nnc2-c2ccccc2O)S1 (stereo unspecified) returned HSF1 inhib inactive, S1P4 ag inactive, S1P3 antag inactive, S1P4 antagonist inactive, Hsp70 act inactive and HSF-1 act inactive.
Screening Cc1cc(C)c(NC(=O)CS(=O)CC(=O)Nc2ccc(N3CCOCC3)cc2)c(C)c1 (stereo unspecified) returned HSF1 inhib inactive and HSF-1 act inactive.
CC(C)(Oc1ccc(Cl)cc1)C(=O)Nc1ccc2oc(-c3ccncc3)nc2c1 was read as HSF1 inhib inactive, S1P4 ag inactive, S1P3 antag inactive, S1P4 antagonist inactive, Hsp70 act inactive and HSF-1 act 110.1.
Screening Cn1cnnc1SCC(C)(C)NS(=O)(=O)c1ccc(Cl)cc1 returned HSF1 inhib inactive and HSF-1 act inactive.
For COc1ccc(CNC(=O)CCC(=O)Nc2nnc(CC(C)C)s2)cc1 the results were HSF1 inhib inactive, S1P4 ag inactive, S1P3 antag inactive, S1P4 antagonist inactive and HSF-1 act inactive.
`COc1ccc(C(=S)N2CCN(c3cccc(Cl)c3)CC2)cc1` gave HSF1 inhib inactive, S1P4 ag inactive, S1P3 antag inactive, S1P4 antagonist inactive and HSF-1 act inactive.
`Cc1cccc(OCC(=O)Nc2ccncc2)c1C` gave HSF1 inhib -68 and HSF-1 act inactive.
`COCCn1c(COc2ccc(Cl)cc2)nnc1SCC(N)=O` gave HSF1 inhib inactive, S1P4 ag inactive, S1P3 antag 62.5, S1P4 antagonist inactive, Hsp70 act inactive and HSF-1 act inactive.
For CC(C)(C)C(=O)NC(=S)Nc1sc2c(c1C#N)CCCCC2 the results were HSF1 inhib inactive, S1P4 ag inactive, S1P3 antag inactive, S1P4 antagonist inactive, Hsp70 act inactive and HSF-1 act inactive.
For Cc1ccccc1OCCCC(=O)Nc1ccccc1C(F)(F)F the results were HSF1 inhib inactive, S1P4 ag inactive, S1P4 antagonist inactive, Hsp70 act inactive and HSF-1 act 90.8.
Screening CCN(Cc1cc(=O)n2ccsc2n1)Cc1nc2ccccc2c(=O)[nH]1 returned HSF1 inhib inactive, S1P4 ag inactive, S1P3 antag inactive, S1P4 antagonist inactive, Hsp70 act inactive and HSF-1 act inactive.
`O=[N+]([O-])c1ccc(NCCCNS(=O)(=O)c2ccccc2)cc1` gave S1P4 ag inactive, S1P3 antag inactive, S1P4 antagonist inactive and Hsp70 act inactive.
`O=C(NNc1ncnc2c1cnn2-c1cccc(Cl)c1)c1ccco1` gave HSF1 inhib inactive and HSF-1 act 64.
`COc1cc(NC(=O)c2ccccc2)c(OC)cc1NC(=O)Cc1ccc(F)cc1` gave HSF1 inhib inactive and HSF-1 act inactive.
Screening COC(=O)c1cnc2c(c(C)nn2C)c1OC returned HSF1 inhib inactive, S1P4 ag inactive, S1P3 antag inactive, S1P4 antagonist inactive and HSF-1 act 59.2.
`COc1ccc(C(=O)/C=C/C(=O)N(CC(=O)NC2CCCCC2)Cc2ccccc2)c(O)c1` gave HSF1 inhib inactive, S1P4 ag inactive, S1P3 antag inactive, S1P4 antagonist inactive, Hsp70 act inactive and HSF-1 act 170.
`Cn1nnnc1SCCNC/C=C/c1ccccc1` gave HSF1 inhib inactive, S1P4 ag inactive, S1P3 antag inactive, S1P4 antagonist inactive, Hsp70 act inactive and HSF-1 act 77.2.
For Cc1ccsc1/C=N/NC(=O)c1ccc2ccccc2c1 the results were HSF1 inhib inactive and HSF-1 act inactive.
`O=C(NC1CCCCC1)c1cc2cc(Br)ccc2o1` gave HSF1 inhib inactive and HSF-1 act 68.
For Cc1cc(NC(=O)c2ccc(C)c(C)c2)no1 the results were HSF1 inhib inactive and HSF-1 act 61.
Screening CCN(CC(=O)Nc1cccc(OC)c1)CC(=O)Nc1ccccc1C returned HSF1 inhib inactive and HSF-1 act inactive.
Screening Cc1ccsc1/C=N/NC(=O)Nc1ccccc1 returned HSF1 inhib inactive, S1P4 ag inactive, S1P3 antag inactive, S1P4 antagonist inactive, Hsp70 act inactive and HSF-1 act 58.
For CCc1ccc(NC(=O)CSc2nc(=O)n(CCCN(C)C)c3c2CCC3)cc1 the results were HSF1 inhib inactive and HSF-1 act inactive.
Screening Cc1ccc(S(=O)(=O)c2c(COC(=O)c3ccc(Cl)cc3)c(-c3ccccc3)nn2C)cc1 returned HSF1 inhib inactive, S1P4 ag inactive, S1P4 antagonist inactive, Hsp70 act inactive and HSF-1 act inactive.
For COc1cc(/C=N/NC(=O)c2ccc(Cl)cc2)ccc1OCC(=O)N1CC(C)OC(C)C1 (stereo unspecified) the results were HSF1 inhib inactive, S1P4 ag inactive, S1P3 antag inactive, S1P4 antagonist inactive, Hsp70 act inactive and HSF-1 act 56.

Source: PubChem (several laboratories)
